What was measured:
Assay in all cases: SPOT peptide array binding signal intensity (averaged, normalized) (arbitrary units (background-subtracted, floor 0; scale differs between SH3 domains)); higher = stronger binding of the SH3 domain to the peptide
[1] = molecular target: AgAbp1
Procedure: (§1)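 GST-tagged SH3 domains from S. cerevisiae (Sc), A. gossypii (Ag), C. albicans (Ca) and S. pombe (Sp) were incubated at 10 ug/ml overnight at 4 C on cellulose SPOT membranes carrying 292 synthetic 15-mer peptides mined from the S. cerevisiae proteome (cysteines replaced by serines). Binding was detected with anti-GST antibody, HRP secondary and chemiluminescence, quantified with Genespotter, and reported as normalized spot intensities averaged over biological replicates.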

[2] = molecular target: AgBbc1
Procedure: as §1

[3] = molecular target: AgBem1-D1
Procedure: as §1

[4] = molecular target: AgBzz1-D1
Procedure: as §1

[5] = molecular target: AgBzz1-D2
Procedure: as §1

[6] = molecular target: AgCyk3
Procedure: as §1

[7] = molecular target: AgFus1
Procedure: as §1

[8] = molecular target: AgHof1
Procedure: as §1

[9] = molecular target: AgHse1
Procedure: as §1

[10] = molecular target: AgLsb1
Procedure: as §1

[11] = molecular target: AgLsb4
Procedure: as §1

[12] = molecular target: AgMyo5
Procedure: as §1

[13] = molecular target: AgNbp2
Procedure: as §1

[14] = molecular target: AgRvs167
Procedure: as §1

[15] = molecular target: AgSho1
Procedure: as §1

[16] = molecular target: AgSla1-D1-D2
Procedure: as §1

[17] = molecular target: AgSla1-D3
Procedure: as §1

[18] = molecular target: CaAbp1-D1
Procedure: as §1

[19] = molecular target: CaAbp1-D2
Procedure: as §1

[20] = molecular target: CaBbc1
Procedure: as §1

[21] = molecular target: CaBem1-D1
Procedure: as §1

[22] = molecular target: CaBzz1-D1
Procedure: as §1

[23] = molecular target: CaBzz1-D2
Procedure: as §1

[24] = molecular target: CaCyk3
Procedure: as §1

[25] = molecular target: CaFus1
Procedure: as §1

[26] = molecular target: CaHof1
Procedure: as §1

[27] = molecular target: CaHse1
Procedure: as §1

[28] = molecular target: CaLsb1
Procedure: as §1

[29] = molecular target: CaLsb4
Procedure: as §1

[30] = molecular target: CaMyo5
Procedure: as §1

[31] = molecular target: CaNbp2
Procedure: as §1

[32] = molecular target: CaRvs167
Procedure: as §1

[33] = molecular target: CaRvs167-3
Procedure: as §1

[34] = molecular target: CaSho1
Procedure: as §1

[35] = molecular target: CaSla1-D1-D2
Procedure: as §1

[36] = molecular target: CaSla1-D3
Procedure: as §1

[37] = molecular target: ScAbp1
Procedure: as §1

[38] = molecular target: ScBbc1
Procedure: as §1

[39] = molecular target: ScBem1-D1
Procedure: as §1

[40] = molecular target: ScBzz1-D1
Procedure: as §1

[41] = molecular target: ScBzz1-D2
Procedure: as §1

[42] = molecular target: ScCyk3
Procedure: as §1

[43] = molecular target: ScFus1
Procedure: as §1

[44] = molecular target: ScHof1
Procedure: as §1

[45] = molecular target: ScHse1
Procedure: as §1

[46] = molecular target: ScLsb1
Procedure: as §1

[47] = molecular target: ScLsb2
Procedure: as §1

[48] = molecular target: ScLsb3
Procedure: as §1

[49] = molecular target: ScLsb4
Procedure: as §1

[50] = molecular target: ScMyo3
Procedure: as §1

[51] = molecular target: ScMyo5
Procedure: as §1

[52] = molecular target: ScNbp2
Procedure: as §1

[53] = molecular target: ScPex13
Procedure: as §1

[54] = molecular target: ScRvs167
Procedure: as §1

[55] = molecular target: ScSho1
Procedure: as §1

[56] = molecular target: ScSla1-D1-D2
Procedure: as §1

[57] = molecular target: ScSla1-D3
Procedure: as §1

[58] = molecular target: SpAbp1-D1
Procedure: as §1

[59] = molecular target: SpBbc1
Procedure: as §1

[60] = molecular target: SpBzz1-D1
Procedure: as §1

[61] = molecular target: SpBzz1-D2
Procedure: as §1

[62] = molecular target: SpCyk3
Procedure: as §1

[63] = molecular target: SpHof1
Procedure: as §1

[64] = molecular target: SpHof1-2
Procedure: as §1

[65] = molecular target: SpHof1-3
Procedure: as §1

[66] = molecular target: SpHse1
Procedure: as §1

[67] = molecular target: SpLsb1
Procedure: as §1

[68] = molecular target: SpLsb4
Procedure: as §1

[69] = molecular target: SpMyo1
Procedure: as §1

[70] = molecular target: SpNbp2
Procedure: as §1

[71] = molecular target: SpPex13
Procedure: as §1

[72] = molecular target: SpRvs167
Procedure: as §1

[73] = molecular target: SpSla1-D1-D2
Procedure: as §1

[74] = molecular target: SpSla1-D3
Procedure: as §1

Q: Which “SPOT peptide array binding signal intensity” value [1] does the source give for AERNYAPRLPRRETS here?
A: The value was 20.

Q: What about the “SPOT peptide array binding signal intensity” value [2] of the same binder?
A: Its value is 69.8.

Q: And the “SPOT peptide array binding signal intensity” value [3]?
A: The value was 44.8.

Q: And the “SPOT peptide array binding signal intensity” value [4]?
A: The value was 77.

Q: What about the “SPOT peptide array binding signal intensity” value [5] of the same binder?
A: Its value is 128.

Q: And the “SPOT peptide array binding signal intensity” value [6]?
A: The value was 1.

Q: And the “SPOT peptide array binding signal intensity” value [7]?
A: The value was 3.25.

Q: And the “SPOT peptide array binding signal intensity” value [8]?
A: Its value is 124.

Q: And the “SPOT peptide array binding signal intensity” value [9]?
A: Its value is 87.5.

Q: What about the “SPOT peptide array binding signal intensity” value [10] of the same binder?
A: Its value is 289.

Q: What about the “SPOT peptide array binding signal intensity” value [11] of the same binder?
A: The value was 3440.

Q: And the “SPOT peptide array binding signal intensity” value [12]?
A: Its value is at most 0.

Q: What about the “SPOT peptide array binding signal intensity” value [13] of the same binder?
A: The value was 128.

Q: And the “SPOT peptide array binding signal intensity” value [14]?
A: The value was 340.

Q: And the “SPOT peptide array binding signal intensity” value [15]?
A: Its value is at most 0.

Q: What about the “SPOT peptide array binding signal intensity” value [16] of the same binder?
A: Its value is 1.5.

Q: What about the “SPOT peptide array binding signal intensity” value [17] of the same binder?
A: Its value is at most 0.

Q: What about the “SPOT peptide array binding signal intensity” value [18] of the same binder?
A: Its value is 84.

Q: And the “SPOT peptide array binding signal intensity” value [19]?
A: The value was 61.

Q: What about the “SPOT peptide array binding signal intensity” value [20] of the same binder?
A: Its value is 454.

Q: And the “SPOT peptide array binding signal intensity” value [21]?
A: The value was 25.5.

Q: What about the “SPOT peptide array binding signal intensity” value [22] of the same binder?
A: The value was 171.

Q: What about the “SPOT peptide array binding signal intensity” value [23] of the same binder?
A: Its value is 62.6.

Q: What about the “SPOT peptide array binding signal intensity” value [24] of the same binder?
A: Its value is 9.

Q: What about the “SPOT peptide array binding signal intensity” value [25] of the same binder?
A: Its value is 23.8.

Q: What about the “SPOT peptide array binding signal intensity” value [26] of the same binder?
A: Its value is 7.5.

Q: What about the “SPOT peptide array binding signal intensity” value [27] of the same binder?
A: Its value is 222.

Q: What about the “SPOT peptide array binding signal intensity” value [28] of the same binder?
A: The value was 4.75.

Q: What about the “SPOT peptide array binding signal intensity” value [29] of the same binder?
A: Its value is 4670.

Q: What about the “SPOT peptide array binding signal intensity” value [30] of the same binder?
A: Its value is 5.5.

Q: And the “SPOT peptide array binding signal intensity” value [31]?
A: The value was 52.5.

Q: What about the “SPOT peptide array binding signal intensity” value [32] of the same binder?
A: The value was 1200.

Q: What about the “SPOT peptide array binding signal intensity” value [33] of the same binder?
A: Its value is at most 0.

Q: And the “SPOT peptide array binding signal intensity” value [34]?
A: The value was 22.5.

Q: And the “SPOT peptide array binding signal intensity” value [35]?
A: The value was 19.

Q: And the “SPOT peptide array binding signal intensity” value [36]?
A: Its value is 0.75.

Q: And the “SPOT peptide array binding signal intensity” value [37]?
A: Its value is 27.8.

Q: And the “SPOT peptide array binding signal intensity” value [38]?
A: The value was 22.4.

Q: What about the “SPOT peptide array binding signal intensity” value [39] of the same binder?
A: Its value is 6.

Q: What about the “SPOT peptide array binding signal intensity” value [40] of the same binder?
A: The value was 56.8.

Q: What about the “SPOT peptide array binding signal intensity” value [41] of the same binder?
A: Its value is 73.8.

Q: And the “SPOT peptide array binding signal intensity” value [42]?
A: Its value is 2.25.

Q: And the “SPOT peptide array binding signal intensity” value [43]?
A: Its value is at most 0.

Q: And the “SPOT peptide array binding signal intensity” value [44]?
A: Its value is 17.1.

Q: And the “SPOT peptide array binding signal intensity” value [45]?
A: Its value is 42.

Q: What about the “SPOT peptide array binding signal intensity” value [46] of the same binder?
A: Its value is 184.

Q: And the “SPOT peptide array binding signal intensity” value [47]?
A: Its value is 158.

Q: What about the “SPOT peptide array binding signal intensity” value [48] of the same binder?
A: The value was 6160.

Q: What about the “SPOT peptide array binding signal intensity” value [49] of the same binder?
A: Its value is 3130.

Q: What about the “SPOT peptide array binding signal intensity” value [50] of the same binder?
A: Its value is 0.75.

Q: And the “SPOT peptide array binding signal intensity” value [51]?
A: The value was at most 0.

Q: What about the “SPOT peptide array binding signal intensity” value [52] of the same binder?
A: Its value is 283.

Q: And the “SPOT peptide array binding signal intensity” value [53]?
A: The value was 252.

Q: And the “SPOT peptide array binding signal intensity” value [54]?
A: The value was 2200.

Q: What about the “SPOT peptide array binding signal intensity” value [55] of the same binder?
A: Its value is 268.

Q: And the “SPOT peptide array binding signal intensity” value [56]?
A: The value was 206.

Q: What about the “SPOT peptide array binding signal intensity” value [57] of the same binder?
A: Its value is 13.

Q: And the “SPOT peptide array binding signal intensity” value [58]?
A: The value was 50.5.

Q: And the “SPOT peptide array binding signal intensity” value [59]?
A: The value was 7.25.

Q: What about the “SPOT peptide array binding signal intensity” value [60] of the same binder?
A: Its value is 332.

Q: What about the “SPOT peptide array binding signal intensity” value [61] of the same binder?
A: The value was 4.5.

Q: And the “SPOT peptide array binding signal intensity” value [62]?
A: Its value is 2.

Q: And the “SPOT peptide array binding signal intensity” value [63]?
A: The value was 49.2.

Q: What about the “SPOT peptide array binding signal intensity” value [64] of the same binder?
A: Its value is 10.2.

Q: What about the “SPOT peptide array binding signal intensity” value [65] of the same binder?
A: Its value is 197.

Q: And the “SPOT peptide array binding signal intensity” value [66]?
A: Its value is 85.5.

Q: What about the “SPOT peptide array binding signal intensity” value [67] of the same binder?
A: The value was 177.

Q: What about the “SPOT peptide array binding signal intensity” value [68] of the same binder?
A: Its value is 3100.

Q: And the “SPOT peptide array binding signal intensity” value [69]?
A: Its value is 11.5.

Q: And the “SPOT peptide array binding signal intensity” value [70]?
A: The value was at most 0.

Q: What about the “SPOT peptide array binding signal intensity” value [71] of the same binder?
A: Its value is 3.5.

Q: What about the “SPOT peptide array binding signal intensity” value [72] of the same binder?
A: Its value is 1930.

Q: And the “SPOT peptide array binding signal intensity” value [73]?
A: The value was at most 0.

Q: What about the “SPOT peptide array binding signal intensity” value [74] of the same binder?
A: Its value is at most 0.

Source: the supplement of paper PMC4466140
